Among the data in PubChem BioAssay (Tox21) are outcome and Potency values, retold here.

A short description of assay [1]: qHTS assay to identify small molecule agonists of the sonic hedgehog signaling (Shh) pathway (AID 1259368; calls by dose curve;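 note: NIH/3T3-derived 3T3Gli1-Luc cells carrying a stable Gli1-driven firefly luciferase reporter; series mostly up to about 92 µM; nearly all actives have a fitted effect of over 15% in size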). The method in brief:
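NIH/3T3-derived 3T3Gli1-Luc cells with stably integrated Gli1-driven firefly luciferase, 2,000 cells/well, compounds added after 4 hr. Incubated 24 hr at 37C, 5% CO2; luminescence read after 30 min with luciferase reagent at room temperature.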

Assay [2] can be described thus: qHTS assay to identify small molecule antagonists of the sonic hedgehog signaling (Shh) pathway (AID 1259369; calls by dose curve; note: nearly all actives have a fitted effect of over 45% in size; note: potency is the fitted concentration of half-maximal effect). Summed up: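 NIH/3T3-derived Gli1-Luc reporter cells plated 4 h, dosed with compound, then stimulated with conditioned medium for 24 h at 37 C. Firefly luciferase luminescence read after 30 min with detection reagent at room temperature.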
In assay [3] the target is Estrogen receptor beta (Homo sapiens) (UniProt Q92731). Kind of assay: qHTS assay to identify small molecule agonists of the estrogen receptor beta (ER-beta) signaling pathway (AID 1259377; active = well fitted activation curve with a large enough effect in the signal ratio in the repeat runs, not every such curve was filed as active; the % refers to the signal ratio; note: potency is the fitted concentration of half-maximal effect). The method in brief: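 In HEK293T cells bearing a UAS-beta-lactamase reporter under ER-beta control, DMSO-delivered compounds were incubated for 16 hr at 37C. Activity was detected as fluorescence 2 hours after LiveBLAzer B/G FRET substrate addition.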
Chain of Estrogen receptor beta (Homo sapiens) (Q92731 whole entry, looked up): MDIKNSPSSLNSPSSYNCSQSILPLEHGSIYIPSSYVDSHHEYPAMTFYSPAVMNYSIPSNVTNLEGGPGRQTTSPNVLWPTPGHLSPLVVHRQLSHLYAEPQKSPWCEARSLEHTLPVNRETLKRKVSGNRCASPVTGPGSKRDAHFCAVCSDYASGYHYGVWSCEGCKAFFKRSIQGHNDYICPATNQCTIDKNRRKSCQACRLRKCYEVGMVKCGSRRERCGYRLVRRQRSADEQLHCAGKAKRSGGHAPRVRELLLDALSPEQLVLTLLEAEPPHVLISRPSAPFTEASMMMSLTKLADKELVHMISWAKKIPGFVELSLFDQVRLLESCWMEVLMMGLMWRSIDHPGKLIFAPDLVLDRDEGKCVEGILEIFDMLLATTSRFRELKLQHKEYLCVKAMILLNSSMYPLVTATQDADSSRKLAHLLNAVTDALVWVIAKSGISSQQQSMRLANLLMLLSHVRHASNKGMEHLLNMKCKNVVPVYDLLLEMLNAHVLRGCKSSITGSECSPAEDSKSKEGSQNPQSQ

Assay [4] is described as follows: qHTS assay to identify small molecule agonists of the androgen receptor (AR) signaling pathway in the presence of an antagonist - cell viability counter screen (AID 1259379).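 Note: MDA-kb2 human breast cancer cells carrying an MMTV luciferase reporter; series mostly up to about 92 µM; nearly all actives have a fitted effect of over 25% in size.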 The method in brief:
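MDA-kb2 cells (MMTV-luciferase, AR/GR), 3,000/well, 5 h attachment, then 3.0 µM nilutamide (final) and compounds at 15 concentrations. Viability by CellTiter-Fluor fluorescence after 16 h at 37 °C, 0% CO2, in the reporter wells.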
Background: Quantitative high-throughput screening tests each substance at several concentrations.

Assay [5] can be described thus: qHTS assay to identify small molecule agonists of the estrogen receptor beta (ER-beta) signaling pathway - cell viability counter screen (AID 1259380). Note: nearly all actives have a fitted effect of over 30% in size. Note: potency is the fitted concentration of half-maximal effect. Summed up: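 ER-beta-UAS-bla HEK293T cells in medium with 2% charcoal-stripped FBS, pre-incubated 6 hr, then treated 16 hr at 37C. Cytotoxicity read in the same wells by CellTiter-Glo luminescence after 30 min at room temperature.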

Assay [6] is described as follows: qHTS assay to identify small molecule antagonists of the estrogen receptor beta (ER-beta) signaling pathway - cell viability counter screen (AID 1259382).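 Note: HEK293T cells carrying ER-beta-UAS-bla reporter stimulated with estradiol; series mostly up to about 92 µM; nearly all actives have a fitted effect of over 55% in size.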 Summed up:
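ER-beta-UAS-bla HEK293T cells in 2% charcoal-stripped FBS medium, treated with compound plus 1 nM 17-beta-estradiol for 16 h at 37C. Viability read by CellTiter-Glo luminescence after 30 min at room temperature in the same wells.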

A short description of assay [7]: qHTS assay to identify small molecule agonists of the estrogen receptor alpha (ER-alpha) signaling pathway in the presence of an antagonist - cell viability counter screen (AID 1259386).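 Note: series mostly up to about 92 µM; cells exposed to compounds for 22 h at 37 °C before the viability read; nearly all actives have a fitted effect of over 30% in size.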 Summed up: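 Cell viability in VM7Luc4E2 cells (endogenous full-length ER-alpha) measured by CellTiter-Fluor fluorescence in the same wells as the luciferase screen. Cells pre-cultured 5 days in charcoal-stripped serum, then treated 22 h with compounds at 15 concentrations plus 10.0nM ICI-182,780.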

The target in assay [8] is Progesterone receptor (Homo sapiens) (UniProt P06401). Nature of the assay: qHTS assay to identify small molecule agonists of the progesterone receptor (PR) signaling pathway (AID 1346784; calls by dose curve; note: nearly all actives have a fitted effect of over 30% in size). Summed up: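 Using charcoal-stripped serum (2%) to limit endogenous steroids, PR-UAS-bla HEK 293T cells received compounds for 16 hr at 37C after 6 hr plating; beta-lactamase FRET fluorescence was recorded following 2 hr substrate loading at room temperature.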
Chain of Progesterone receptor (Homo sapiens) (P06401 whole entry, looked up): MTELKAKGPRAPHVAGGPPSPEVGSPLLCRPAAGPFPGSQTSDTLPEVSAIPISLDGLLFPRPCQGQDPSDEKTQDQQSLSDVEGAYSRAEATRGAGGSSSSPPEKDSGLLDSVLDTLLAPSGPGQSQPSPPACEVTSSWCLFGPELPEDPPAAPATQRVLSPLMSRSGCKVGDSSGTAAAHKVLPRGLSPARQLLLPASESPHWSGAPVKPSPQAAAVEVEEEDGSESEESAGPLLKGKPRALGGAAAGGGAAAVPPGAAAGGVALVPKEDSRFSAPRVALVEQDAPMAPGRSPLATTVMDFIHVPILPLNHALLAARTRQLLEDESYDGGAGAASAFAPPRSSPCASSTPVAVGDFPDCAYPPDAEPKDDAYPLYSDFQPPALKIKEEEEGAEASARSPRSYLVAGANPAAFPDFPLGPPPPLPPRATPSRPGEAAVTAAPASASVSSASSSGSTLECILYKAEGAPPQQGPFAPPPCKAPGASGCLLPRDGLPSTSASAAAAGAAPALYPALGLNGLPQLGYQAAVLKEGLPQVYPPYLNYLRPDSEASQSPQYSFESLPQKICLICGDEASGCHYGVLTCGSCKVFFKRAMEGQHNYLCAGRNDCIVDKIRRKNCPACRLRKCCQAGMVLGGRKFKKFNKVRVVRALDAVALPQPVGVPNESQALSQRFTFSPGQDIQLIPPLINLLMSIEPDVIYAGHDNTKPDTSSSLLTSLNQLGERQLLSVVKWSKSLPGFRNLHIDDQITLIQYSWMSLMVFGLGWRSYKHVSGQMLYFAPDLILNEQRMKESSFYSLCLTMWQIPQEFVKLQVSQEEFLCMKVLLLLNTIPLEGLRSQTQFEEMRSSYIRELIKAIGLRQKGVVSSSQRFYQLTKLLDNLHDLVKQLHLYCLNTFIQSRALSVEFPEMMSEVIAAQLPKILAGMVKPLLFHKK

For assay [9] the target is unchanged. Kind of assay: qHTS assay to identify small molecule antagonists of the progesterone receptor (PR) signaling pathway (AID 1346795; active = well fitted inhibition curve with a large enough effect in the signal ratio in the repeat runs, not every such curve was filed as active; the % refers to the signal ratio). Summed up:
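Inhibition of R5020-induced (1 nM final) beta-lactamase reporter signal in PR-UAS-bla HEK293T cells was scored by FRET fluorescence after overnight (16 hr) compound treatment.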

The nature of assay [10]: qHTS assay to identify small molecule antagonists of the progesterone receptor (PR) signaling pathway - cell viability counter screen (AID 1346798). Note: series mostly up to about 92 µM; nearly all actives have a fitted effect of over 50% in size. The method in brief: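 ATP content as viability readout: CellTiter-Glo luminescence, 30 min room temperature, in PR-UAS-bla HEK293T cells after 16 hr compound/R5020 treatment at 37C and 5% CO2.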
Assay [11] in a line: qHTS assay to identify small molecule agonists of the progesterone receptor (PR) signaling pathway - cell viability counter screen (AID 1346799; calls by dose curve; note: nearly all actives have a fitted effect of over 45% in size). Summed up:
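Cytotoxicity in PR-bla HEK293T cells: 16 h compound, 37C; CellTiter-Glo added post-FRET read; luminescence after 30 min RT.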

Assay [12] in a line: qHTS assay to identify small molecule antagonists of the TGF-beta/Smad signaling pathway - cell viability counter screen (AID 1346824). Note: nearly all actives have a fitted effect of over 50% in size. Summed up: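 Cytotoxicity counter-screen run in the same wells as the beta-lactamase Smad reporter read: CellTiter-Glo luminescence after 30 min at room temperature. HEK 293T SBE-bla cells had 5 hr compound exposure at 37 C with TGF-beta1 (0.25 ng/mL stock).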

Assay [13] is described as follows: qHTS assay to identify small molecule agonists of the TGF-beta/Smad signaling pathway - cell viability counter screen (AID 1346829). Note: nearly all actives have a fitted effect of over 45% in size. Note: potency is the fitted concentration of half-maximal effect. The method in brief:
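Cytotoxicity counter screen: CellTiter-Glo luminescence (30 min, room temperature) measured in the SBE-bla HEK 293T reporter wells after 5 hr compound treatment at 37 C and the 2 hr substrate step.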

The target of assay [14] is Thyrotropin-releasing hormone receptor (Homo sapiens) (UniProt P34981). Nature of the assay: qHTS assay to identify small molecule antagonists of the thyrotropin-releasing hormone receptor (TRHR) signaling pathway (AID 1346877; active = well fitted inhibition curve with a large enough effect in the repeat runs, not every such curve was filed as active; note: series mostly up to about 51 µM). Summed up: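 TRHR-expressing HEK293 cells loaded with calcium dye for 2 h at 37 C; compounds pre-incubated 5 min at room temperature before TRH challenge at 1 nM final. Intracellular calcium fluorescence read kinetically for 3 min; 15 concentrations in triplicate.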
Chain of Thyrotropin-releasing hormone receptor (Homo sapiens) (P34981 whole entry, looked up): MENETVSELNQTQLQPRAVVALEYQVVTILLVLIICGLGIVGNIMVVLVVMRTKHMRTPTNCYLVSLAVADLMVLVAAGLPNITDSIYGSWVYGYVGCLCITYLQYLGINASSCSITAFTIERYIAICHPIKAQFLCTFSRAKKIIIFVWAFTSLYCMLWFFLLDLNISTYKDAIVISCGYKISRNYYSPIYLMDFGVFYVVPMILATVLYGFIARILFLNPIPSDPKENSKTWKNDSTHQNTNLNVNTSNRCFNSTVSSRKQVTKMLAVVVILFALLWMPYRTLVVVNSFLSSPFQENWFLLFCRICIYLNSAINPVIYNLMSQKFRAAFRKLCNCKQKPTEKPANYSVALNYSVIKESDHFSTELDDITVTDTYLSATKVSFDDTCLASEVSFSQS

Assay [15] is described as follows: qHTS assay to identify small molecule agonists or antagonists of the thyroid stimulating hormone receptor (TSHR) signaling pathway - wild type cell line counter screen (AID 1259384; calls by dose curve). Summed up: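 Counter screen in untransfected Hek293: compounds (15-point titration, triplicate) plus phosphodiesterase inhibitor Ro20-1724 added after 18 h plating; 30 min RT. Intracellular cAMP via competitive d2/cryptate immunoassay, 1 h incubation.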

Assay [16] has as its target Thyrotropin receptor (Homo sapiens) (UniProt P16473). Nature of the assay: qHTS assay to identify small molecule antagonists of the thyroid stimulating hormone receptor (TSHR) signaling pathway (AID 1259385; calls by dose curve; note: nearly all actives have a fitted effect of over 20% in size). The method in brief:
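Antagonist mode: compound-treated TSHR-expressing HEK293 cells were stimulated with 1.5 ng/mL TSH (final) in presence of Ro20-1724 for 30 min at RT. HTRF cAMP detection after 1 h; each compound tested at 15 concentrations, triplicate.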

Assay [17] can be described thus: qHTS assay to identify small molecule agonists of the TGF-beta/Smad signaling pathway (AID 1346859; active = well fitted activation curve with a large enough effect in the signal ratio in the repeat runs, not every such curve was filed as active; the % refers to the signal ratio; note: series mostly up to about 77 µM). Summed up: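 Stable Smad binding element-beta-lactamase HEK 293T cells; 5 hr compound exposure at 37 C under 5% CO2; 2 hr room-temperature substrate step; fluorescence excited at 405 nm, collected at 460 nm and 530 nm.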

Where “and” joins values, the source holds several entries; their conditions need not be identical. Equal entries are not always repeated. Inconclusive results are not listed. A structure can be active in one record and inactive in another. Calls of active or inactive are those of the source. Unless noted, calls come from the whole dose curve; as a rule, active = well fitted curve in the direction sought with a large enough effect in the repeat runs; inconclusive = weak or mixed curves; inactive = no such curve, though single readings can be large; an effect the other way counts as inactive or inconclusive.

Chain of Thyrotropin receptor (Homo sapiens) (P16473 whole entry, looked up): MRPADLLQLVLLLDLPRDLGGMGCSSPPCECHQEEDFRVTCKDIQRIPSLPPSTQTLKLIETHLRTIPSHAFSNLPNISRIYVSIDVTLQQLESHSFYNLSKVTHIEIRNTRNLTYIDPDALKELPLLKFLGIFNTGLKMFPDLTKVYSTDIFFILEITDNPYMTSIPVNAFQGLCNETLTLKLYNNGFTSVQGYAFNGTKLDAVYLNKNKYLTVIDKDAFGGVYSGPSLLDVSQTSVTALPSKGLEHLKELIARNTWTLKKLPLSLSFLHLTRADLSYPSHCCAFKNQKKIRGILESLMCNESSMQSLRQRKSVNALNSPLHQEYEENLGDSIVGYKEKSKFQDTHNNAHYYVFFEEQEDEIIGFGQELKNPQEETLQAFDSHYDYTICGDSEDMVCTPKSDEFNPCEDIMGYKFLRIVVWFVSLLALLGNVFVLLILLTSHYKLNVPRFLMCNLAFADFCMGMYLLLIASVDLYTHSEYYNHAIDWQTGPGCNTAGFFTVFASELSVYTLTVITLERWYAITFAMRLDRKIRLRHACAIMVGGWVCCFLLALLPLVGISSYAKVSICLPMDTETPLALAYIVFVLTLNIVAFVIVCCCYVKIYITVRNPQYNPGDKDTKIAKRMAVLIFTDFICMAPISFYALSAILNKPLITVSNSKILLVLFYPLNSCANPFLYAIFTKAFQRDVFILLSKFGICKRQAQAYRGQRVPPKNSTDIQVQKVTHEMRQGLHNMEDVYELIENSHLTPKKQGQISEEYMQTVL

Consider `CN(C)C(=O)C(c1ccccc1)c1ccccc1`, for which the outcome in assay [1], in assay [6], in assay [11] and in [14] was inactive. Also, the Potency entry in assay [2], in assay [3], in [4], in assay [5], in assay [7] and in assay [8] was “inactive” throughout. Also, the Potency result in assay [9], in assay [10], in [12] and in assay [13] was “inactive” throughout.

With `N#CN=C(N)N`, the call in assay [1], in assay [6], in assay [15], in [16], in [11] and in assay [14] was inactive. The Potency result in [2], in assay [3], in [4], in assay [5], in [7] and in assay [8] was “inactive” throughout. Further, the Potency result in assay [9], in assay [10], in [12] and in [13] was “inactive” throughout.

As for `OC[C@@H](O)[C@H]1O[C@@H]2O[C@H](C(Cl)(Cl)Cl)O[C@@H]2[C@H]1O`, the result in [1], in assay [6], in assay [15], in assay [16], in assay [11] and in assay [17] was inactive. For the same molecule, in [14], the outcome was inactive. In addition, the Potency entry in assay [2], in assay [3], in assay [4], in [5], in assay [7] and in [8] was “inactive” in each case. For the same molecule, the Potency result in assay [9], in assay [12] and in [13] was “inactive” in each case.

With `C[C@]12CC[C@H](O)CC1=CC[C@@H]1[C@@H]2CC[C@]2(C)C(=O)CC[C@@H]12`, the result in assay [1], in assay [6], in assay [15], in assay [16] and in assay [11] was inactive. Besides, the Potency in [2] is 1.37 µM (active) and 19.3 µM (active); in assay [3], 386 nM (active) and 473 nM (active); in assay [5], 48.6 µM (active) and 27.3 µM (active). The Potency result in assay [4], in assay [7], in assay [8], in assay [10], in [12] and in assay [13] was “inactive” throughout.

With `CN(C)NC(=O)CCC(=O)O`, the outcome in assay [1], in assay [6], in assay [15], in assay [16], in assay [11] and in assay [17] was inactive. In addition, the Potency entry in [2], in assay [3], in assay [4], in assay [5], in [7] and in assay [8] was “inactive” in each case. Further, the Potency entry in assay [9], in assay [12] and in assay [13] was “inactive” in each case.

As for `N#Cc1cccc(C#N)c1`, the result in assay [1], in [6], in [15], in [16], in assay [11] and in [14] was inactive. The Potency entry in [2], in [3], in [4], in assay [5], in assay [7] and in [8] was “inactive” each time. The Potency result in assay [9], in assay [10], in assay [12] and in assay [13] was “inactive” throughout.

On to `Cc1ccc(O)c(C)c1`, for which the result in [1], in assay [6], in assay [15], in assay [16], in [11] and in [17] was inactive. Moreover, the call in assay [14] was inactive. In addition, the Potency entry in assay [2], in [3], in [4], in [5], in assay [7] and in assay [8] was “inactive” in each case. Besides, the Potency entry in assay [9], in assay [10], in [12] and in assay [13] was “inactive” throughout.

`OCc1ccco1`: the outcome in [1], in [6], in [15], in assay [16], in assay [11] and in [17] was inactive. Further, in assay [14], the call was inactive. Further, the Potency entry in assay [2], in assay [3], in [4], in [5], in assay [7] and in assay [8] was “inactive” each time. For the same molecule, the Potency result in assay [9], in [10], in [12] and in [13] was “inactive” throughout.

Regarding `CNC(=O)O/N=C/C(C)(C)S(C)=O` (stereo unspecified), the molecule was classed as inactive in [1], in [6], in assay [15], in assay [16], in assay [11] and in [17]. In assay [14], the call was inactive. For the same molecule, the Potency in assay [2] is 39.1 µM (active) and inactive; in assay [13], 24.9 µM (active) and inactive. Besides, the Potency entry in [3], in assay [4], in assay [5], in assay [7], in assay [8] and in assay [9] was “inactive” in each case. In addition, in assay [10], the Potency entry is “inactive”.
